Compounds with a hit are over-represented: about 6.9% of the library has one in this group of screens.
MCF10A rereplic = DNA re-replication induction in MCF 10a cells; MCF 10A DNA re-replication, Hoechst nuclear intensity, 48 h; Potency, µM (titrated, usually from 46.1 µM), inactives show top-dose activity, positive = re-replication, actives largely listed as activators; 350,000 compounds, 2.9% hits; also: potency is read from the fitted curve at half-maximal effect; % of control where 0% means no effect; nearly all actives have a fitted effect of over 50% in size
SW480 rereplic = inducers of DNA re-replication in SW480 colon cancer cells; 340,000 compounds, 1.8% hits; SW480 DNA re-replication, Hoechst DNA content imaging, 48 h; Potency, µM (highest dose often 46.1 µM), without a hit: at the highest dose re-replication activation, usual class: activators; also: potency is read from the fitted curve at half-maximal effect; % of control where 0% means no effect; nearly all actives have a fitted effect of over 55% in size
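Hoechst fluorescence of nuclei (405 nm excitation, 500-530 nm emission) measured by plate-scanning imager after 48 hr compound exposure at 37 C; re-replication scored as increased number of nuclei with elevated intensity.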
Giardia kill = kills Giardia lamblia | Giardia lamblia trophozoite viability | activity change, % at 7.66 µM, hits read low | 340,000 compounds, 0.15% hits | AID 540267; in the data active = activity change below about -80%; inconclusive = between about -30% and that limit;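 also: parasites exposed to compound for two days anaerobically before the ATP read; % is scaled to controls: 0 for no effect and ±100 for the full control effect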
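ATP-content bioluminescence gauges trophozoite survival. Cells (100/well) receive compound and incubate anaerobically for 48 hrs at 37 deg C; detection reagent follows for 15-30 min at room temperature.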
Vif-APOBEC3F blk = inhibitors of Vif-A3F interaction | 390,000 compounds, 0.2% hits | Potency, µM (series often up to 46.1 µM), for inactives: at the highest dose activity, negative = active | HeLa A3F-eYFP + Vif (tagged APOBEC3F with the HIV-1 protein that degrades it), YFP fluorescence increase; also: potency is read from the fitted curve at half-maximal effect; % of control where 0% means no effect; nearly all actives have a fitted effect of over 65% in size
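HeLa cells stably expressing A3F-eYFP plus Vif, plated and incubated overnight at 37 deg C, then exposed to compounds overnight at 37 deg C. Blocked degradation read as raised yellow fluorescence (Ex 488/Em 500-530).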
IL-1B inflam inh = inflammasome signaling inhibition, IL-1 beta readout | THP-1 LPS/ATP IL-1B secretion, AlphaLISA, 16 h; hits give low values | activity change, % at 57.5 µM | 360,000 compounds, 4.7% hits | AID 743279; in the data active = activity change below about -50%; inconclusive = mostly about -30% to -49%; also: % is scaled to controls: 0 for no effect and ±100 for the full control effect
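Secreted IL-1B measured by AlphaLISA bead assay after 16 h compound exposure of THP-1 cells; compounds (final up to 57.5 uM) added 1 h before LPS (250 ng/mL) and ATP (1.25 mM) stimulation; lower signal means less secretion.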
Vif-APOBEC3G blk = Vif-A3G binding inhibition; HeLa A3G-eYFP + Vif (tagged APOBEC3G with the HIV-1 protein that degrades it), YFP fluorescence, overnight; Potency, µM (top dose mostly 46.1 µM), for the others: top-dose activity, negative = active, actives largely listed as inhibitors; 410,000 compounds, 0.076% hits; Q9HC16; also: potency is read from the fitted curve at half-maximal effect; % is scaled to controls: 0 for no effect and ±100 for the full control effect; nearly all actives have a fitted effect of over 60% in size
Target sequence (Q9HC16 whole entry, looked up): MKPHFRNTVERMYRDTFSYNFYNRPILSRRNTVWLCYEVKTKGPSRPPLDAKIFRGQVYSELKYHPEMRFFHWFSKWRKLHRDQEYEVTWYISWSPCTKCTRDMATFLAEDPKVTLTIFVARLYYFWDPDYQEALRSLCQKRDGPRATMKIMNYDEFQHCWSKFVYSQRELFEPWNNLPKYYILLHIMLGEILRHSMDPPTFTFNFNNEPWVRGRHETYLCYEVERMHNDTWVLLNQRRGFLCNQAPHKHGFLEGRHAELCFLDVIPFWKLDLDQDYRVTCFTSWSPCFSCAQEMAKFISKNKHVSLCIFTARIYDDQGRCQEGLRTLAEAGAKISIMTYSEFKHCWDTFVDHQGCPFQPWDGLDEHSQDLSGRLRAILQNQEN
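HeLa cells stably expressing Vif and C-terminally eYFP-tagged A3G, seeded overnight at 37 deg C, then exposed to compound by pintool overnight at 37 deg C. Rise in yellow fluorescence (Ex 488/Em 500-530, Acumen) marks blocked Vif-driven A3G degradation.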
Numbers without * were called inactive; ? = inconclusive; . = no result shown; [ ] = remark or other dose. Unless noted, calls follow the shape of the dose curve; as a rule, active = well fitted curve in the direction sought with a large enough effect; inconclusive = small, poorly fitted or top-dose-only effect, or another doubt; inactive = no such curve, though single readings can be large; an effect the other way counts as inactive or inconclusive.

SMILES | MCF10A rereplic | SW480 rereplic | Giardia kill | Vif-APOBEC3F blk | IL-1B inflam inh | Vif-APOBEC3G blk
CCOC(=O)c1csc(NC(=O)CSc2nnnn2-c2ccc(OC)cc2)n1 | 2% | -1% | -4 | 0% | 26 | -3%
CCCN1C(=O)c2cccc3c(N4CCCCC4)ccc(c23)C1=O | 3.7µM* | . | -15 | ? | 76 | -4%
N#C/C(=C\c1c(F)cccc1Cl)C(=O)NC1CC1 | ? | ? | 0 | 3% | -74* | 0%
NS(=O)(=O)c1ccc(NC(=O)COC(=O)c2ncc(Cl)c(Cl)c2Cl)cc1 | -3% | -4% | -3 | 0% | -62* | -3%
CCN(CC)c1ccc(-c2nn3c(-c4ccccc4OC)nnc3s2)cc1 | ? | 1.3µM* | 1 | ? | 0 | -22%
O=C(Nc1ccccc1O)C(c1ccccc1)c1ccccc1 | ? | ? | -21 | -33% | -64* | 0%
CCCOc1ccc2cc(C(=O)NCc3ccccc3)c(=O)oc2c1 | 23µM* | 5% | -19 | 32µM* | -13 | -229%
O=C(NC(NC(=S)Nc1cc(Cl)ccc1Cl)C(Cl)(Cl)Cl)c1ccco1 (configuration not stated) | 2% | 9% | -20 | 1% | -80* | 2%
N#CCC(=O)Nc1ncc(Cc2ccccc2Cl)s1 | 15µM* | ? | -5 | -1% | -6 | -30%
Cc1cccc(OCC(=O)Nc2cc(S(=O)(=O)N3CCOCC3)ccc2N2CCCC2)c1C | 15% | 5% | 4 | -24% | -81* | 0%
Cn1c(=NC(=O)CS(=O)(=O)c2ccccc2)sc2ccccc21 | 1% | -6% | 1 | 13% | 6 | -1%
O=C(Nc1cccc([N+](=O)[O-])c1)Nc1cccs1 | 0.65µM* | -9% | 4 | 6% | ? | -1%
O=C1c2ccccc2C(=O)c2c(NCc3cccnc3)cccc21 | 12% | 2% | -14 | -3% | -12 | -1%
Cc1ccc(NC(=O)C2CCCN(c3ncccn3)C2)cc1C (configuration not stated) | 14% | -8% | 4 | 1% | -6 | -6%
O=C(O)CCCC(=O)N1CCN(c2nc(-c3ccccc3Cl)c3cc(Br)ccc3n2)CC1 | ? | -13% | -3 | 7% | 12 | -3%
CCCCCCC[n+]1ccc(/C=C/c2c[nH]c3ccccc23)cc1 | . | . | . | . | . | 8%
N#CCCn1cc(/C=C2\NC(=S)N(c3ccccc3)C2=O)c(-c2ccc(-c3ccccc3)cc2)n1 | 5.8µM* | ? | -4 | ? | -8 | -19%
CC(=O)NC[C@@H]1CN(c2ccc(N3CCOCC3)c(F)c2)C(=O)O1 | 0% | -8% | . | . | . | .
Cc1ccc(C)c(NC(=S)NCc2ccc3[nH]c4c(c3c2)CCCC4)c1 | ? | ? | -6 | -5% | ? | 3%
Oc1cccc(C=Nc2cccc3ccccc23)c1O | 18µM* | 18µM* | -21 | ? | -59* | ?
CCc1ccc(NC(=O)CCn2cnc3ccccc3c2=O)cc1 | . | . | . | 0% | . | 2%
CCCN1CCC(=O)N(C(CSc2ccc(C)cc2)CC(C)C)CC1 (configuration not stated) | . | . | 7 | . | . | 6%
CC(C)NC(=O)CN1C(=O)c2cccnc2Sc2ccccc21 | . | . | . | 0% | . | 2%
CC(=O)c1cccc(NC(=O)COC(=O)c2ccc(S(C)(=O)=O)c([N+](=O)[O-])c2)c1 | 2.6µM* | ? | 1 | 9% | -89* | ?
CCOC(=O)C1(C)C=C(Nc2ccc(C(N)=O)cc2)C(=O)N1c1ccccc1 (configuration not stated) | . | . | . | 2% | . | -8%
Cc1ccc(S(=O)(=O)N/N=C/c2cccc([N+](=O)[O-])c2)cc1 | ? | -73% | -15 | -22% | -9 | 1%

Screening data (PubChem BioAssay)
